TrxR1 inh: rat TrxR1 inhibition. O89049. recombinant rTrxR1, NADPH fluorescence consumption, selenite substrate. Potency, µM (series often up to 114 µM), for inactives: top-dose activity change, negative = inhibition, most hits filed as inhibitors. 390,000 compounds, 1% hits. AID 588453; further: on the % scale 0 is the no-effect control and ±100 the full control effect; nearly all actives have a fitted effect of over 65% in size
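Rat TrxR1 (90 nM in the dispensed reagent) was pre-reduced with 400 uM NADPH for 5 min at room temperature, then incubated with compound for 15 min. After 400 uM selenite was added, NADPH fluorescence (Ex 340/Em 450 nm) was followed for 8 min.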
Vif-A3F inh: inhibitors of Vif-A3F interaction; HeLa A3F-eYFP + Vif (tagged APOBEC3F with the HIV-1 protein that degrades it), YFP fluorescence increase; Potency, µM (series often up to 46.1 µM), for the others: at the top dose activity, negative = active; 390,000 compounds, 0.2% hits; AID 602313; further: % of control where 0% means no effect; nearly all actives have a fitted effect of over 65% in size
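HeLa cells stably expressing Vif plus C-terminally eYFP-tagged A3F were seeded, incubated overnight at 37 deg C, dosed with compound, incubated overnight again at 37 deg C. Yellow fluorescence (Ex 488/Em 500-530) reported blocked Vif-mediated A3F-eYFP degradation.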
VDR inhibitor: blocks the human vitamin D receptor. Potency, µM, without a hit: max response, negative = inhibition, most hits filed as inhibitors. AID 504847. VDR-SRC2-3 peptide fluorescence polarization, 2 h. P11473. 400,000 compounds, 0.93% hits; further: on the % scale 0 is the no-effect control and ±100 the full control effect
Target sequence (P11473 whole entry, looked up): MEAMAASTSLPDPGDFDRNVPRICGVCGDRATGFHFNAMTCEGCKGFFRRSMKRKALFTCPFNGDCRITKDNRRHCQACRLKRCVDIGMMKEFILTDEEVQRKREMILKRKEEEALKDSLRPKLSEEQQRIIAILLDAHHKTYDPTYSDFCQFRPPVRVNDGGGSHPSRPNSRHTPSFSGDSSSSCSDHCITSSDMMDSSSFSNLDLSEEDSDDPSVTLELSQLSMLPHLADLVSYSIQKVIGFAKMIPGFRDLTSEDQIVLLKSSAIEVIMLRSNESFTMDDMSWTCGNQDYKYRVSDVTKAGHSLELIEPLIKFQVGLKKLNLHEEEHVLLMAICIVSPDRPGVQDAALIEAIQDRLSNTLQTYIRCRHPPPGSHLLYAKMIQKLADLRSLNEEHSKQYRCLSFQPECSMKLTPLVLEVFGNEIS
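Fluorescence polarization assay of small-molecule disruption of VDR binding to coregulator peptide SRC2-3. Compounds and controls pin-transferred, then read after 2 h incubation at ambient room temperature.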
TrxR1 substrate: rat thioredoxin reductase 1 substrate activity. O89049. purified TrxR1 substrate turnover, NADPH consumption readout. Potency, µM (top dose mostly 114 µM), without a hit: top-dose activity change, negative = substrate turnover. 390,000 compounds, 0.01% hits; further: on the % scale 0 is the no-effect control and ±100 the full control effect; nearly all actives have a fitted effect of over 50% in size
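Rat TrxR1, dispensed at 90 nM, was prereduced with 400 uM NADPH (final) for 5 min at ~22 deg C, then incubated with compound 15 min before 400 uM selenite. A first-read NADPH fluorescence drop versus no-compound background flagged substrates.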
Vif-APOBEC3G blk: inhibitors of Vif-APOBEC3G interaction | Q9HC16 | HeLa A3G-eYFP + Vif (tagged APOBEC3G with the HIV-1 protein that degrades it), YFP fluorescence, overnight | Potency, µM (series often up to 46.1 µM), without a hit: at the top dose activity, negative = active, usual class: inhibitors | 410,000 compounds, 0.076% hits; further: on the % scale 0 is the no-effect control and ±100 the full control effect; nearly all actives have a fitted effect of over 60% in size
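HeLa cells stably expressing Vif and C-terminally eYFP-tagged A3G, seeded overnight at 37 deg C, then exposed to compound by pintool overnight at 37 deg C. Rise in yellow fluorescence (Ex 488/Em 500-530, Acumen) marks blocked Vif-driven A3G degradation.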
Active calls of the source: *; u = inconclusive; x = no result shown; [ ] = remark or other dose. In the library only some 1.8% were active in any assay of this set; here they are far more common. The call rests on the fitted dose curve; in most records, active means well fitted curve in the direction sought with a large enough effect; inconclusive means small, poorly fitted or top-dose-only effect, or another doubt; inactive means no such curve, though single readings can be large; an effect the other way counts as inactive or inconclusive. Potency means the concentration at half of the fitted maximal effect.

SMILES	TrxR1 inh	Vif-A3F inh	VDR inhibitor	TrxR1 substrate	Vif-APOBEC3G blk
O=C(Nc1cc(S(=O)(=O)N2CCOCC2)ccc1N1CCCCC1)c1ccccc1	-4%	u	-12%	-2%	-2%
Cc1oc(-c2ccccc2F)nc1CS(=O)CC(=O)NC1CCCC1 (centres undefined)	28µM*	-2%	-15%	9%	2%
Nc1nc(NCc2ccc(Cl)cc2)c2[nH]cnc2n1	24%	x	-4%	3%	-11%
Cc1cccc(-c2nc3c4ccccc4nc(N4CCN(c5ccccc5F)CC4)n3n2)c1	5%	-15%	-2%	0%	2%
CCCCN1C(=O)C2Cc3c([nH]c4ccccc34)CN2C1=S (centres undefined)	-13%[57.1 µM]	-528%	-12%	10%	8.9µM*
CCN(C(=O)COC(=O)/C=C/c1ccco1)c1c(N)n(Cc2ccccc2)c(=O)[nH]c1=O	50µM*	-18%	-2%	-2%	0%
CCOc1ccc(S(=O)(=O)Nc2nc3ccccc3nc2Nc2ccc(OC)cc2)cc1	2%	-18%	-12%	-9%	-11%
Nc1nnc(-c2ccc([N+](=O)[O-])o2)s1	u	-16%	8%	-6%[57.1 µM]	-21%
CC(=O)C1=C(O)C(=O)N(CCN2CCOCC2)C1c1ccccc1 (centres undefined)	50µM*	-1%	26%	-3%	1%
O=C1C(c2ccccc2)CN1Cc1ccccc1 (centres undefined)	x	x	x	x	-1%
O=C(/C=C/c1ccco1)Nc1ccc(C(=O)N2CCOCC2)cc1	40µM*	5%	-13%	-10%	-4%
CN(Cc1ccccc1)C(=O)NC1CCCCC1	4%[57.1 µM]	-16%	18%	7%[57.1 µM]	2%
O=C1/C(=C\c2ccccc2)CCc2c1[nH]c1ccccc21	-13%	-8%	3%	-4%	u
O=C(COC(=O)c1cccnc1Cl)Nc1ccccc1OC(F)F	-5%[57.1 µM]	10µM*	4%	-2%[57.1 µM]	0%
CCNC(=O)c1ccc2nc(-c3ccccc3)c(-c3ccccc3)nc2c1	-19%	x	2%	7%	3%
COc1cc(/C=C(\C#N)c2nc3ccc(C)cc3[nH]2)ccc1OC(C)C	-1%	25µM*	2%	3%[11.4 µM]	-32%
COc1ccccc1NCC(=O)c1ccc(Cl)cc1	14%[57.1 µM]	7%	79µM*	5%[57.1 µM]	-7%
Cc1ccccc1OCC(=O)N/N=C/c1ccc([N+](=O)[O-])o1	u	6%	-8%	-6%	-10%
CCOC(=O)c1ccc(N=c2ssnc2Cl)cc1	u	u	16µM*	-16%	4%
O=C(NC(=S)Nc1ccc(S(=O)(=O)Nc2nccs2)cc1)c1cccnc1	-48%	-13%	-5%	10%[57.1 µM]	1%
CCC(C)(C)n1nnnc1C(c1cc2cccc(C)c2[nH]c1=O)N1CCCC1 (centres undefined)	u	-5%	22%	8%[57.1 µM]	1%
CCCN1CCN(C(=O)c2oc3ccccc3c2NC(=O)COc2ccc(OC)cc2)CC1	22µM*	14%	20µM*	5%	1%
Cc1ccccc1CS(=O)(=O)c1ncc(Cl)c(C(=O)Nc2ccc(F)cc2)n1	0%	2%	-23%	-3%	-29%
CC(=O)N1CN(CCCn2ccnc2)Cc2c1sc1c2CCCC1	9%[57.1 µM]	-1%	-8%	6%[57.1 µM]	0%
CC(C)(C)OC(=O)N/N=C/c1cccn1-c1ccc([N+](=O)[O-])cc1	14%[11.4 µM]	11%	-4%	8%[11.4 µM]	-3%
SMILES	TrxR1 inh	Vif-A3F inh	VDR inhibitor	TrxR1 substrate	Vif-APOBEC3G blk
O=S(=O)(Nc1nc2ccccc2nc1NCc1ccco1)c1ccc(Cl)cc1	-29%	2%	-1%	-1%	2%
COc1cc(OC)c(OC)cc1/C=C/c1ccc2ccccc2[n+]1C	-13%	x	x	-13%	4%
O=C(C[n+]1csc2ccccc21)c1ccc(O)c(O)c1	33%	x	x	0%	-1%
COc1cc(/C=C(/C#N)c2nc3ccccc3[nH]2)ccc1OCC(=O)Nc1ccccc1C(C)C	6%	10µM*	0%	4%	-14%
O=C(CCl)N=c1sccn1Cc1ccccc1Cl	25µM*	2%	-10%	3%	-21%
CC(=O)c1cccc(NC(=O)c2noc3c2CCCC3)c1	8%	0%	-5%	2%	-4%
O=C(Nc1ccccc1C(F)(F)F)N1CCC(CN2CCc3ccccc3C2)CC1	-8%	3%	19%	-2%	-7%
CC(C)N1C/C(=C/c2ccsc2)C(=O)/C(=C/c2ccsc2)C1	u	u	16µM*	-9%	u
O=C(CSc1nnc(Cc2cccs2)n1Cc1ccco1)Nc1cccc(Cl)c1	25µM*	-7%	-29%	6%	1%
O=C1C(Cl)=C(N2CCN(c3ccccc3[N+](=O)[O-])CC2)C(=O)c2ccccc21	0.79µM*	u	40µM*	11%	u
Cc1[nH]c2ccccc2c1/C=C/c1ccc2ccccc2n1	u	x	x	-3%	11µM*
Cc1ccc(N2C(=O)CC(Nc3ccc(Cl)c(S(=O)(=O)N(C)C)c3)C2=O)c(C)c1 (centres undefined)	50µM*	-8%	1%	5%	4%
Cc1ccc(NC(=O)c2c(C)nc3sc(C(=O)NC4CCCC4)c(N)c3c2-c2ccco2)c(C)c1	-3%	2.8µM*	1%	1%	-2%
CN1CCN(C(=S)NC(=O)c2ccc(C(C)(C)C)cc2)CC1	-9%	u	-6%	9%	0%
Cc1nc(NC(=O)CCc2ccccc2)sc1C	23%[57.1 µM]	-11%	89µM*	0%[57.1 µM]	-10%
N#Cc1ccc(S(=O)(=O)N2CCN(c3nc(-c4ccccc4)nc4ccccc34)CC2)cc1	37%	x	-19%	5%	x
CC(Oc1ccccc1Cl)C(=O)Nc1ccc(S(=O)(=O)N2CCN(C)CC2)cc1 (centres undefined)	20µM*	-15%	u	-2%	-3%
COc1ccc2nc(NC(=O)c3nc(S(=O)(=O)Cc4ccccc4F)ncc3Cl)sc2c1	0%	-4%	-5%	-6%	u
CCCCC(CC)CNC(=O)c1ccc2c(=O)n(CCOC)c(=O)[nH]c2c1 (centres undefined)	15%	7%	-1%	8%	-8%
Cc1ccccc1NC(=O)c1sc2nc3c(c(-c4ccco4)c2c1N)CCC3	u	u	0%	-1%	13µM*
CCOC(=O)c1ccc(-n2c(=S)sc3c(=O)[nH]c(C)nc32)cc1	-12%	-6%	50µM*	-5%	0%
CCCCC(=O)N1C/C=C\C(c2ccc(OC)cc2)N(Cc2ccc(F)cc2)C(=O)C1C (centres undefined)	-3%	x	-12%	-8%	0%
CN1CCN(c2ncc3nc(-c4cc(F)cc(F)c4)c(=O)n(CCC#N)c3n2)CC1	x	x	22µM*	x	x
C/C(=N\NC(=O)C(C)n1nc(C)c([N+](=O)[O-])c1C)c1ccccc1O (centres undefined)	-2%	5.6µM*	-28%	-12%	-2%
COc1ccc(S(=O)(=O)CCC(=O)NCc2ccc(C)o2)cc1	20µM*	1%	u	-1%[57.1 µM]	2%
